Compound activity deposited in PubChem by National Center for Advancing Translational Sciences (NCATS).
Compounds with a hit are over-represented: about 7.6% of the library has one in this group of screens.
KCNH2 WT inh: inhibitors of human wildtype KCNH2 potassium channel | Q12809 | U2OS, BacMam KCNH2, thallium flux FluxOr; hits give low values | activity change, % at 1.84 µM | actives 0.37% (n = 340,000);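 active means maximum activity change below -70%; inconclusive means maximum activity change between -70% and -50%; inactive means maximum activity change above -50%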
Target sequence (Q12809 whole entry, looked up): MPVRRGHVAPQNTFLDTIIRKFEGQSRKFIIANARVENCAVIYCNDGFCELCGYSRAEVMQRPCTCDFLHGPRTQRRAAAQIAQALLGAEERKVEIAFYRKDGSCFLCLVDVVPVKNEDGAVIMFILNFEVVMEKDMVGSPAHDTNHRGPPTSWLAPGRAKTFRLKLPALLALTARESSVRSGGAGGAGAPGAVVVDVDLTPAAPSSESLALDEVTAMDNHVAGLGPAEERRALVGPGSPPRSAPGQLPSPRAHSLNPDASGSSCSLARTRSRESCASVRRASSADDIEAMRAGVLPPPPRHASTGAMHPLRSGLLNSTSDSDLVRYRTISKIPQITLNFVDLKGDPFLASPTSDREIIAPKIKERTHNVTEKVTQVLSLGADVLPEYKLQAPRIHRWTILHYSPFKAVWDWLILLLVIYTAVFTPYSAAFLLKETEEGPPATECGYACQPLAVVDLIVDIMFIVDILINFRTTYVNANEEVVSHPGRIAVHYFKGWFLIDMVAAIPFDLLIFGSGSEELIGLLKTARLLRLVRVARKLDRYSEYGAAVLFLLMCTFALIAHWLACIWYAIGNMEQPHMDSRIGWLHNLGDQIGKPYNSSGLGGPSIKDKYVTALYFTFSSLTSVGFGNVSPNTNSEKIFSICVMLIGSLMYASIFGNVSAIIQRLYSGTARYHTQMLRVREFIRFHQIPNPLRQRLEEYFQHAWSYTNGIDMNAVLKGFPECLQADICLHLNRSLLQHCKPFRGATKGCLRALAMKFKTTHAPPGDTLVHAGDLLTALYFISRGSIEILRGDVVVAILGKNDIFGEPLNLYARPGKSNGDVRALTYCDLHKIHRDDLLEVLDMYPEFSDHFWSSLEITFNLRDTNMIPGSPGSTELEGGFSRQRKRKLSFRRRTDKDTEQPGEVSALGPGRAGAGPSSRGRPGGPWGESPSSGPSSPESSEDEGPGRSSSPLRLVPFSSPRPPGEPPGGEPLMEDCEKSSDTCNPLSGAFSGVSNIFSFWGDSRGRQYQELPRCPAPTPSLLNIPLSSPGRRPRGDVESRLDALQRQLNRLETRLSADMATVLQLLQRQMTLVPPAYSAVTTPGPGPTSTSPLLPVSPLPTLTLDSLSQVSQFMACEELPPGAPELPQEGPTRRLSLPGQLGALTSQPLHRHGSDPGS
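U2OS cells were transduced with wild-type KCNH2 virus (2.03 x 10^8 / mL) for 4 h at room temperature, then cultured overnight at 37 C. Thallium flux was read with FluxOr dye. Rate constants were normalized to DMSO controls.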
MCF10A rereplic: inducers of DNA re-replication in MCF 10A breast cells; MCF 10A DNA re-replication, Hoechst nuclear intensity, 48 h; Potency, µM (top dose mostly 46.1 µM), hits mostly activators; actives 2.9% (n = 350,000); AID 624296; further: nearly all actives have a fitted effect of over 50% in size
KB-3-1 tox: KB-3-1 parental cell cytotoxicity. KB-3-1 viability, CellTiter-Glo ATP luminescence, 72 h. Potency, µM (highest dose often 46.1 µM), actives largely listed as cytotoxic. actives 1.4% (n = 400,000); further: nearly all actives have a fitted effect of over 60% in size
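Parental KB-3-1 viability, qHTS format: 72 h compound exposure, 37 °C; CellTiter-Glo; media-only wells and DMSO plates as controls; concentration-effect fits on corrected data.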
KCNH2 3.1 inh: blocks the human KCNH2 3.1 channel isoform; U2OS KCNH2 3.1, thallium flux FluxOr; hits give low values; activity change, % (tested at about 1.8 µM); actives 0.95% (n = 340,000); AID 720553;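 active means maximum activity change below -70%; inconclusive means maximum activity change from -70% to -50%; inactive means maximum activity change above -50%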;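 further: thallium influx rate constant from kinetic fluorescence after stimulation buffer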
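Virally transduced U2OS (3.1 isoform, 4 h infection in dark at RT) → overnight 37 C → FluxOr + Red40 in HBSS/HEPES, 45 min → stimulation buffer, 2 min kinetic read → rate constant vs DMSO controls.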
KB-V1 MDR tox: KB-V1 MDR subline cytotoxicity; AID 1347076; KB-V1 MDR cells viability, CellTiter-Glo, 72 h; Potency, µM (titrated, usually from 46.1 µM), usual class: cytotoxic; actives 3.4% (n = 400,000); further: nearly all actives have a fitted effect of over 60% in size
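Cells of the MDR subline KB-V1 are plated, dosed with compound at multiple concentrations, and incubated 72 h at 37 degrees C; CellTiter-Glo is then added and luminescence read after 10 min.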
SW480 rereplic: DNA re-replication induction in SW480 cells. SW480 DNA re-replication, Hoechst DNA content imaging, 48 h. actives 1.8% (n = 340,000). Potency, µM (doses to about 46.1 µM), most hits filed as activators; further: nearly all actives have a fitted effect of over 55% in size
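250 cells/well; 23 nL cpd via pin tool; 48 hr, 37 C, 5% CO2; Hoechst 40 min; imager read of total nuclear intensity, ex 405/em 500-530 nm.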
A number is an active result; . = inactive; ? = inconclusive; / = no result shown; [ ] = dose if it differs, or a comment. Unless noted, the call rests on the fitted dose curve; in most records, active means well fitted curve in the direction sought with a large enough effect; inconclusive means small, poorly fitted or top-dose-only effect, or another doubt; inactive means no such curve, though single readings can be large; an effect the other way counts as inactive or inconclusive.

SMILES	KCNH2 WT inh	MCF10A rereplic	KB-3-1 tox	KCNH2 3.1 inh	KB-V1 MDR tox	SW480 rereplic
COC(=O)C1=CN(c2ccc(C(C)(C)C)cc2)C(N)=C(C#N)C1c1cccc2ccccc12 (stereo not given)	/	/	?	/	.	/
CCCCn1c(N)c(N(CC)C(=O)CCNC(=O)NC23CC4CC(CC(C4)C2)C3)c(=O)[nH]c1=O	.	.	.	-71.4	.	.
COc1ccc(COc2cc(-c3cccc(OC)c3)nc3ccc(NC(=O)c4ccc(N(C)C)cc4)cc23)cc1	.	5.8µM	4.6µM	.	.	9.2µM
COc1cccc(CC2(CO)CCCN(Cc3[nH]c4ccc(C)cc4c3C)C2)c1 (stereo not given)	-89	3.3µM	?	-99	?	?
CCOc1ccccc1C(=O)OCC(=O)NCC1CCCCC1	.	?	.	.	.	.
Cc1ccc(Nc2nc(NCC3CCCO3)nc(N)c2[N+](=O)[O-])cc1 (stereo not given)	.	.	.	.	21µM	.
N#Cc1ccccc1OCC(=O)Nc1cc(S(=O)(=O)N2CCCCC2)ccc1N1CCOCC1	.	.	.	.	?	.
CCN(CC)C(=O)c1[nH]cnc1C(=O)NCC(=O)OCc1ccccc1	.	.	.	.	.	.
Cc1ccc(NC(=O)CCNS(=O)(=O)c2ccccc2)cc1S(=O)(=O)N1CCOCC1	.	.	.	.	.	.
O=c1ccc2ccc(O[C@@H]3O[C@H](CO)[C@@H](O)[C@H](O)[C@H]3O)c(O)c2o1	.	.	.	.	?	.
CCOc1cc(C(=S)N2CCCCC2)ccc1OS(=O)(=O)c1ccc(Cl)cc1	.	?	?	-114	2.9µM	.
Cc1c(C(=O)O)sc2nc(/C=C/c3cccc(F)c3)[nH]c(=O)c12	.	18.4µM	.	.	.	.
CCCc1cc(=O)[nH]c(SCC(=O)NC(=O)NC2CCCC2)n1	.	.	?	.	4.1µM	.
CCCCCCn1c(SCC(=O)OC)nc2c1c(=O)[nH]c(=O)n2C	.	.	.	.	.	.
CCOC(=O)c1c(C)[nH]c(C)c1S(=O)(=O)NCC1CCN(Cc2cccc(Cl)c2)CC1	.	.	.	-121	.	.
COc1cc(NC2=Nc3cccc4cccc2c34)cc(OC)c1OC	.	?	.	.	2.6µM	?
O=C(c1ccc2c(c1)C(=O)N(CCCO)C2=O)c1ccc2c(c1)C(=O)N(CCCO)C2=O	.	.	.	.	.	.
CCCCn1c(=NC(C)=O)c(C#N)cc2c(=O)n3cccc(C)c3nc21	.	11.6µM	?	.	.	20.6µM
COC(=O)c1cc(=O)n(CCc2ccc(OC)c(OC)c2)c(=Nc2ccc(F)c(Cl)c2)s1	.	3.3µM	?	.	21µM	.
COc1cc(O)oc1C=Nc1ccc(C(=O)O)cc1	.	.	?	.	23µM	.
O=C(NCc1ccccc1Cl)C1(S(=O)(=O)c2ccc(Cl)cc2)CC1	.	.	.	.	.	.
Cc1ccc2nc(-c3ccc(-c4cccc(Cl)c4)cc3)c(NCc3ccccc3)n2c1	.	?	.	-78.3	.	0.326µM
CC(C)NC(=O)c1ccc2c3n(nc2c1)-c1ccccc1CO3	.	.	?	.	5.8µM	.
CCn1c2ccccc2c2cc(NC(=O)CSc3nnc(-c4cccc(F)c4)o3)ccc21	.	5.2µM	7.3µM	.	12µM	?
COc1ccccc1Nc1nc(N)nc(-c2oc3ccccc3c2C)n1	.	?	.	/	.	7.3µM
SMILES	KCNH2 WT inh	MCF10A rereplic	KB-3-1 tox	KCNH2 3.1 inh	KB-V1 MDR tox	SW480 rereplic
O=C(Nc1ccc(Cl)cn1)c1ccc2nccnc2c1	.	.	.	.	.	?
CCC1SC(C)C/C(=N/NC(N)=O)C1C (stereo not given)	.	.	.	.	.	.
COc1cccc(C(C(=O)NC2CCCC2)N(C(=O)c2ccco2)c2ccc(NC(C)=O)cc2)c1OC (stereo not given)	.	.	.	.	.	.
N#Cc1cccc(NC(=O)C2CCN(S(=O)(=O)c3ccc4[nH]c(=O)ccc4c3)CC2)c1	/	/	.	/	.	/
Cc1c2ccccc2c(C)c2c1ccc1ccccc12	.	?	.	.	.	1.84µM
CCOc1ccc(NC(=O)CCC(=O)NNC(=O)Nc2cccc(Cl)c2)cc1	.	0.18µM	.	.	?	?
OCCNc1nc(-c2ccccc2)c2cc(Cl)ccc2n1	.	20.6µM	.	.	?	?
Cc1onc(-c2ccccc2Cl)c1C(=O)Nc1cccc(-c2cn3cccnc3n2)c1	.	?	.	.	16µM	.
Nc1ncnc(Sc2ccc(Cl)cc2)c1[N+](=O)[O-]	.	?	.	.	.	.
Cc1nc2ccc(NS(=O)(=O)c3c(F)cc(F)cc3Br)cc2s1	.	.	?	.	.	.
CCOc1cccc(NC(=O)C2CC(=O)N(CC)C(=Nc3ccc(F)cc3)S2)c1 (stereo not given)	/	/	.	/	?	/
C=CCNC(=S)N/N=C/c1ccc(-c2cc(Cl)ccc2Cl)o1	.	?	.	.	.	.
Cc1cc(CN2CCCC(CNC(=O)c3ccc(F)cc3)C2)cc(C)c1O (stereo not given)	.	23µM	.	.	.	?
O=C1c2c(-c3ccc(Br)cc3)noc2CCN1Cc1cn(Cc2ccccc2)nn1	/	/	.	/	?	/
Cn1c(=O)c2c(-c3ccccc3)n(-c3ccc(N)cc3)cc2n(C)c1=O	/	/	.	/	.	/
C=CCN1C(=O)c2ccccc2NC1c1ccc(Br)s1 (stereo not given)	.	.	.	.	?	.
CC(C)c1ccc(S(=O)(=O)N2CCC(C(=O)NCc3ccco3)CC2)cc1	.	.	.	.	?	.
Cc1cc(C)c(OCC(=O)Nc2nc(-c3ccccn3)cs2)c(C)c1	.	.	?	.	6.5µM	.
O=C(Cn1c(=O)c2cccn2c2ccccc21)Nc1cc(F)ccc1F	.	.	.	.	.	.
CCn1c(=O)cc(SCC(=O)Nc2ccc3c(c2)OCCO3)c2ccccc21	.	.	.	.	16µM	.
O=C(Cn1cnc2sc3c(c2c1=O)CCCC3)NCC(=O)Nc1ccc(F)cc1F	.	.	.	.	.	.
CC(NC(=O)Nc1cccc([N+](=O)[O-])c1)(C(F)(F)F)C(F)(F)F	.	.	18µM	.	?	.
Cc1cc(C)c[n+](C(C)C(=O)c2ccc(-c3ccccc3)cc2)c1 (stereo not given)	.	.	5.8µM	.	.	.
Cc1ccc(C(=O)NNC(=O)CSc2nnc3c(n2)[nH]c2ccc(C)cc23)cc1	.	.	.	.	.	.
Cc1cc([N+](=O)[O-])ccc1NC(=O)CN1CCN(Cc2ccccc2)CC1	.	.	.	-81	.	?
N=C1C(c2ccccc2)=C(O)CN1CCO	.	.	.	.	.	.
Cc1nc2c(-c3ccccc3)c(C)nn2c(C)c1CC(=O)O	.	14.6µM	.	.	.	.
